Measurements as given in PubChem BioAssay (NCATS).
Records with an inconclusive call do not appear. A number with no mark means an inactive call. Calls of active or inactive are those of the source. Calls come from the whole dose curve; as a rule, active = well fitted cell-killing curve with a large enough effect; inconclusive = small, poorly fitted or top-dose-only effect, or effect the other way; inactive = flat fitted curve, though single readings scatter.

Test system: HeLa
Assay: Primary qHTS to identify gynecologic anti-cancer compounds using libraries of approved drugs and bioactive compounds (AID 1345084); note: nearly all actives have a fitted effect of over 55% in size
Details: Gynecologic cancer cell panel viability, ATPlite luminescence, 48 h; series mostly up to 57.5 µM; activity change, negative = cytotoxicity: at the top concentration
In short: (§1)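 Five-concentration response, 48 h; readout is ATP-driven luciferase luminescence.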
% is set by controls: 0 for no effect and ±100 for the full control effect; potency is the fitted concentration of half-maximal effect.

For Cc1cc(-c2nc3cc(F)ccc3s2)ccc1NC(=O)[C@@H](N)CCCCN, the Potency was 14.1 µM (active).
C1=C/COCc2cc(ccc2OCCN2CCCC2)Nc2nccc(n2)-c2cccc(c2)COC/1 was tested, and the Potency was 3.98 µM (active).

Point of comparison: C/C=C/C=C/c1cc2c(C=O)c(O)c(CC=C(C)C)cc2o1, “activity change, negative = cytotoxicity” value 5.5%. Against it:
- Cc1ccccc1CN1CCn2c1nc1c(c2=O)CN(Cc2ccccc2)CC1 — lower, -2.53%
- COc1ccnc(CS(=O)c2nc3cc(OC(F)F)ccc3[nH]2)c1OC (stereo not drawn) — lower, -1.46%
- COc1ccc(-c2cnc3c(-c4cccc5ncccc45)cnn3c2)cc1 — lower, -0.105%
- CC(C)(C)OC(=O)c1ncn2c1C(C)(C)Nc1ccccc1-2 — lower, 5.24%
- CN1CCN(C(=O)CN[C@@H]2C[C@H]2c2ccc(OCc3ccccc3)cc2)CC1 — lower, -1.15%
- O=C(COc1ccc2ccccc2c1Br)Nc1cccnc1 — lower, -7.74%
- O=C(Nc1ccc2[nH]c(=O)oc2c1)C(=O)N1CCC(Cc2ccc(F)cc2)CC1 — lower, -1.03%
- CCOc1ccc(-n2c(C(C)N(Cc3cccnc3)C(=O)Cc3ccc(F)c(C(F)(F)F)c3)nc3ncccc3c2=O)cc1 (stereo not drawn) — lower, 0.394%
- Cc1ccc(N2CCN(S(=O)(=O)N3CCCCC3)CC2)c(C)c1 — lower, -2.57%
- Cn1ncnc1[C@@H]1c2n[nH]c(=O)c3cc(F)cc(c23)N[C@H]1c1ccc(F)cc1 — higher, 13.5%
- O=C(Cc1c(F)cccc1F)Nc1cc(OCc2ccc(Cl)cc2)ccn1 — lower, -2.69%
- CCOc1ccc(-n2c([C@@H](C)N(Cc3cccnc3)C(=O)Cc3ccc(OC(F)(F)F)cc3)nc3ncccc3c2=O)cc1 — lower, 0.682%
- C=C(C)C1=C[C@@]2(C)C(=CC1=O)CC[C@@H](O)[C@@H]2C — lower, -0.0526%
- C=C1/C(=C/C=C2\CCC[C@]3(C)[C@@H]([C@H](C)/C=C/[C@H](O)C4CC4)CC[C@@H]23)C[C@@H](O)C[C@@H]1O — higher, 9.02%
- CC(C)(C)c1ccc(C(=O)Nc2cc(Cl)c(Br)cc2C(=O)O)cc1 — lower, -12.7%
- O=C(NCC1(c2nc(-c3ccccc3)cs2)CCOCC1)c1cccc(-c2noc(C(F)(F)F)n2)c1 — lower, -0.959%
- Cc1ccc(N2CCN(CCC3NC(=O)c4ccccc43)CC2)cc1C (stereo not drawn) — lower, 3.59%
- Cc1noc(-c2ccc(-c3ccc(CC(=O)O)cc3)cc2)c1NC(=O)O[C@H](C)c1ccccc1Cl — lower, -14%
- COc1cc(N(C)CCN(C)C)c(N)cc1Nc1nccc(-c2cn(C)c3ccccc23)n1 — lower, -2.06%
- C=C1/C(=C/C=C2\CCC[C@@]3(C)C2CCC3[C@H](C)/C=C/[C@@H](O)C2CC2)C[C@@H](O)C[C@@H]1O (stereo partly drawn) — lower, -3.75%
- O=C(NCC1CCN(Cc2cccc(Cl)c2)CC1)[C@@H]1CCCN(c2ncnc3c2nc2n3CCCC2)C1 — lower, -0.59%
- C=CC1(C)CC(O)C(C(=C)C(=O)OC)C(O)C1C(=C)CO (stereo not drawn) — higher, 10.5%
- C=C[C@](C)(O)CC[C@H]1C(C)=CC(=O)[C@H]2C(C)(C)CCC[C@]12C — lower, 0.908%
- Cn1c(SCC(=O)N2CCC[C@H]2C(=O)Nc2ccccc2-c2ccccc2)nc2ccccc21 — lower, -1.12%
- Cn1ncc2cc(-c3cnc(N)c(Cl)c3N3CCC4(CCNC4=O)CC3)ccc21 — lower, 1.99%

Point of comparison: CC(=O)OC/C(=C/C(=O)O)CC[C@@H]1C(C=O)=CC[C@@H]2C(C)(C)CCC[C@@]12C, “activity change, negative = cytotoxicity” value -5.49% [at 38.5 µM]. Against it:
- C=C(C)C(=O)O[C@H]1/C(C=O)=C\CC/C(CO)=C/[C@H]2OC(=O)C(=C)[C@@H]2[C@@H]1OC — higher, -2.19% [at 38.5 µM]
- C=C1C(=O)OC2/C=C(\CO)CC/C=C(\C=O)C(O)C(OC(=O)C(C)CC)C12 (stereo not drawn) — lower, -16.3% [at 38.5 µM]
- COc1c(C(O)CC(C)C)ccc2c1C(=O)OCc1cc(C)cc(O)c1O2 (stereo not drawn) — lower, -18.4% [at 38.5 µM]
- CN1CCN(c2ccc(-c3cccc(CN4CCOCC4)c3)cc2NC(=O)c2c[nH]c(=O)cc2C(F)(F)F)CC1 — higher, 2.87% [at 38.5 µM]

Point of comparison: CC(C)C(C)C(O)C1CC23CC(=O)C4(O)C(=C2CCC3C1C)C=CC1(O)CC(O)CCC14C (stereo not drawn), “activity change, negative = cytotoxicity” value -1.89% [at 25.3 µM]. Against it:
- C[C@@H]1CC[C@]2(C(=O)O)CC[C@]3(C)C(=CCC4[C@@]5(C)CC[C@H](O)[C@](C)(C(=O)O)C5CC[C@]43C)C2[C@]1(C)O (stereo partly drawn) — higher, 9.76% [at 25.3 µM]
- CC(=O)OC[C@]12[C@H](OC(C)=O)C(=O)[C@@H]3[C@@H](O)[C@@]14O[C@@]3(C)COC(=O)c1cccnc1[C@@H](C)[C@H](C)C(=O)O[C@@H]([C@H](O)[C@@H]2OC(C)=O)[C@]4(C)O — lower, -7.46% [at 25.3 µM]
- COc1ccc(CCO[C@@H]2O[C@H](CO[C@H]3OC[C@](O)(CO)[C@H]3O)[C@@H](OC(=O)/C=C/c3ccc(O)c(O)c3)[C@H](O[C@@H]3O[C@@H](C)[C@H](O)[C@@H](O)[C@H]3O)[C@H]2O)cc1OC — higher, 8.65% [at 25.3 µM]
- CC(=O)OC1CC(C)C2(CCC3(CC(=O)OC3O)O2)C2(C)CCCC(C)(C)C12 (stereo not drawn) — lower, -8.09% [at 25.3 µM]

With CC(C)NC(=O)N1CC[C@H](N=C2Nc3cc(F)ccc3N(CC(F)F)c3ccc(Cl)cc32)C1 the activity change, negative = cytotoxicity was -4.91% [at 11.6 µM].

Test system: Hek293T
Assay: as above
Details: Gynecologic cancer cell panel viability, ATPlite luminescence, 48 h, control line for the selectivity index; series mostly up to 57.5 µM; activity change, negative = cytotoxicity: at the top concentration
In short: as §1

For Cc1cc(-c2nc3cc(F)ccc3s2)ccc1NC(=O)[C@@H](N)CCCCN, the Potency was 12.6 µM (active).
C1=C/COCc2cc(ccc2OCCN2CCCC2)Nc2nccc(n2)-c2cccc(c2)COC/1 was tested, and the Potency was 7.94 µM (active).

Point of comparison: C=C1/C(=C/C=C2\CCC[C@@]3(C)C2CCC3[C@H](C)/C=C/[C@@H](O)C2CC2)C[C@@H](O)C[C@@H]1O (stereo partly drawn), “activity change, negative = cytotoxicity” value -7.39%. Against it:
- Cc1ccccc1CN1CCn2c1nc1c(c2=O)CN(Cc2ccccc2)CC1 — higher, 0.447%
- COc1ccnc(CS(=O)c2nc3cc(OC(F)F)ccc3[nH]2)c1OC (stereo not drawn) — higher, 3.5%
- COc1ccc(-c2cnc3c(-c4cccc5ncccc45)cnn3c2)cc1 — higher, 4.66%
- CC(C)(C)OC(=O)c1ncn2c1C(C)(C)Nc1ccccc1-2 — lower, -21.1%
- CN1CCN(C(=O)CN[C@@H]2C[C@H]2c2ccc(OCc3ccccc3)cc2)CC1 — lower, -8.65%
- O=C(COc1ccc2ccccc2c1Br)Nc1cccnc1 — lower, -23.4%
- O=C(Nc1ccc2[nH]c(=O)oc2c1)C(=O)N1CCC(Cc2ccc(F)cc2)CC1 — higher, -0.762%
- CCOc1ccc(-n2c(C(C)N(Cc3cccnc3)C(=O)Cc3ccc(F)c(C(F)(F)F)c3)nc3ncccc3c2=O)cc1 (stereo not drawn) — higher, 26.5%
- Cc1ccc(N2CCN(S(=O)(=O)N3CCCCC3)CC2)c(C)c1 — lower, -13.7%
- Cn1ncnc1[C@@H]1c2n[nH]c(=O)c3cc(F)cc(c23)N[C@H]1c1ccc(F)cc1 — higher, -5.24%
- O=C(Cc1c(F)cccc1F)Nc1cc(OCc2ccc(Cl)cc2)ccn1 — higher, -3.06%
- CCOc1ccc(-n2c([C@@H](C)N(Cc3cccnc3)C(=O)Cc3ccc(OC(F)(F)F)cc3)nc3ncccc3c2=O)cc1 — higher, 2.35%
- C=C(C)C1=C[C@@]2(C)C(=CC1=O)CC[C@@H](O)[C@@H]2C — lower, -24.4%
- C=C1/C(=C/C=C2\CCC[C@]3(C)[C@@H]([C@H](C)/C=C/[C@H](O)C4CC4)CC[C@@H]23)C[C@@H](O)C[C@@H]1O — higher, 0.254%
- CC(C)(C)c1ccc(C(=O)Nc2cc(Cl)c(Br)cc2C(=O)O)cc1 — lower, -15.6%
- O=C(NCC1(c2nc(-c3ccccc3)cs2)CCOCC1)c1cccc(-c2noc(C(F)(F)F)n2)c1 — higher, -2.54%
- C/C=C/C=C/c1cc2c(C=O)c(O)c(CC=C(C)C)cc2o1 — higher, -0.757%
- Cc1ccc(N2CCN(CCC3NC(=O)c4ccccc43)CC2)cc1C (stereo not drawn) — higher, 4.73%
- Cc1noc(-c2ccc(-c3ccc(CC(=O)O)cc3)cc2)c1NC(=O)O[C@H](C)c1ccccc1Cl — higher, 2.44%
- COc1cc(N(C)CCN(C)C)c(N)cc1Nc1nccc(-c2cn(C)c3ccccc23)n1 — higher, -2.58%
- O=C(NCC1CCN(Cc2cccc(Cl)c2)CC1)[C@@H]1CCCN(c2ncnc3c2nc2n3CCCC2)C1 — lower, -26.1%
- C=CC1(C)CC(O)C(C(=C)C(=O)OC)C(O)C1C(=C)CO (stereo not drawn) — lower, -9.34%
- C=C[C@](C)(O)CC[C@H]1C(C)=CC(=O)[C@H]2C(C)(C)CCC[C@]12C — higher, -3.94%
- Cn1c(SCC(=O)N2CCC[C@H]2C(=O)Nc2ccccc2-c2ccccc2)nc2ccccc21 — higher, 0.528%
- Cn1ncc2cc(-c3cnc(N)c(Cl)c3N3CCC4(CCNC4=O)CC3)ccc21 — higher, -6.14%

Point of comparison: COc1c(C(O)CC(C)C)ccc2c1C(=O)OCc1cc(C)cc(O)c1O2 (stereo not drawn), “activity change, negative = cytotoxicity” value 0.288% [at 38.5 µM]. Against it:
- C=C(C)C(=O)O[C@H]1/C(C=O)=C\CC/C(CO)=C/[C@H]2OC(=O)C(=C)[C@@H]2[C@@H]1OC — lower, -16.3% [at 38.5 µM]
- CC(=O)OC/C(=C/C(=O)O)CC[C@@H]1C(C=O)=CC[C@@H]2C(C)(C)CCC[C@@]12C — higher, 1.64% [at 38.5 µM]
- C=C1C(=O)OC2/C=C(\CO)CC/C=C(\C=O)C(O)C(OC(=O)C(C)CC)C12 (stereo not drawn) — lower, -21.3% [at 38.5 µM]
- CN1CCN(c2ccc(-c3cccc(CN4CCOCC4)c3)cc2NC(=O)c2c[nH]c(=O)cc2C(F)(F)F)CC1 — lower, -1.77% [at 38.5 µM]

Point of comparison: C[C@@H]1CC[C@]2(C(=O)O)CC[C@]3(C)C(=CCC4[C@@]5(C)CC[C@H](O)[C@](C)(C(=O)O)C5CC[C@]43C)C2[C@]1(C)O (stereo partly drawn), “activity change, negative = cytotoxicity” value -0.95% [at 25.3 µM]. Against it:
- CC(=O)OC[C@]12[C@H](OC(C)=O)C(=O)[C@@H]3[C@@H](O)[C@@]14O[C@@]3(C)COC(=O)c1cccnc1[C@@H](C)[C@H](C)C(=O)O[C@@H]([C@H](O)[C@@H]2OC(C)=O)[C@]4(C)O — lower, -22% [at 25.3 µM]
- COc1ccc(CCO[C@@H]2O[C@H](CO[C@H]3OC[C@](O)(CO)[C@H]3O)[C@@H](OC(=O)/C=C/c3ccc(O)c(O)c3)[C@H](O[C@@H]3O[C@@H](C)[C@H](O)[C@@H](O)[C@H]3O)[C@H]2O)cc1OC — higher, -0.0516% [at 25.3 µM]
- CC(=O)OC1CC(C)C2(CCC3(CC(=O)OC3O)O2)C2(C)CCCC(C)(C)C12 (stereo not drawn) — higher, 2.2% [at 25.3 µM]
- CC(C)C(C)C(O)C1CC23CC(=O)C4(O)C(=C2CCC3C1C)C=CC1(O)CC(O)CCC14C (stereo not drawn) — lower, -4.42% [at 25.3 µM]

With CC(C)NC(=O)N1CC[C@H](N=C2Nc3cc(F)ccc3N(CC(F)F)c3ccc(Cl)cc32)C1 the activity change, negative = cytotoxicity was 1.3% [at 11.6 µM].
